We go through 40 compounds from PubChem BioAssay (EPA / NIEHS).

Records with an inconclusive call do not appear. Active and inactive are the calls of the source. The calls were made as follows: active = hit-call score of the fitted dose curve at least 0.9, where 1 is the maximum; inconclusive = response in the unintended direction; inactive = score below 0.9.

One may read the AC50 as the concentration at which the activity in the assay is half-maximal.

Read-out in the assay: glucuronosyltransferase (UGT1A1), UGT1A1 (gene 54658)
The experiment in a line: CLD_UGT1A1_48hr: CellzDirect (CLD) Gene Expression Assay for glucuronosyltransferase (UGT1A1) at 48 hours (AID 2283709).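 Also: actives increase expression relative to DMSO so potency refers to induction.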 The method, then: CLD_48hr is a cell-based, multiplexed-readout assay that uses hepatocyte, a human liver primary cell, with measurements taken at 48 hours after chemical dosing in a 96-well plate.CLD_UGT1A1_48hr is one of 16 assay component(s) measured or calculated from the CLD_48hr assay. It is designed to make measurements of mRNA induction, a form of inducible reporter, as detected with chemiluminescence signals by Quantitative Nuclease Protection Assay (qNPA) technology.Data from the assay component CLD_UGT1A1_48hr was analyzed at the endpoint, CLD_UGT1A1_48hr, in the positive analysis fitting direction relative to DMSO as the negative control and baseline of activity. Using a type of inducible reporter, gain-of-signal activity can be used to understand changes in the reporter gene as they relate to the gene UGT1A1. Furthermore, this assay endpoint can be referred to as a primary readout. To generalize the intended target to other relatable targets, this assay endpoint is annotated to the transferase intended target family, where subfamily is glucuronosyltransferase.
Human hepatocyte cultures were treated daily for two consecutive days with fresh dosing solutions containing appropriate concentrations of the 320 ToxCast chemicals (chemical identities were blinded to CellzDirect and other ToxCast collaborators), vehicle control (0.2% DMSO), and positive control inducers as summarized in Table 1. Due to the large number of treatment groups and chemicals examined, the ToxCast chemicals were divided into two groups (spanning two independent cultures of hepatocytes from separate donor preparations (Hu778: ToxCast plates 1 and 2; Hu776: ToxCast plates 3 and 4). Each preparation of human hepatocyte cultures was treated with respective vehicle control, medium only control, set of six positive controls/reference chemicals for the five hepatic receptor pathways, and a subset of eight of the ToxCast chemicals (indoxacarb, pyrithiobac-sodium, norflurazon, cyhalofop-butyl, methomyl, thiram, acetochlor, and propiconazole). These replicate data, coupled with internal replicates designed within the blinded ToxCast chemical library, provided additional data to evaluate interindividual differences between hepatocyte preparations and their potential impact on chemical profiles.Cell morphology and integrity were evaluated using phase-contrast microscopy as an indicator of hepatocyte cell health (Tyson & Green, 1987). Cultures for each treatment group (i.e., media, vehicle [0.2% DMSO], positive control inducers [multiple concentrations], and the ToxCast chemicals [multiple concentrations]) were observed and cell morphology was assessed relative to vehicle control cultures at each harvest time point (0, 6, 24, or 48 h). […] Images were evaluated at the conclusion of the study to assess changes in cell integrity and account for the effects of chemical exposure on uncharacteristic changes in concentration-dependent gene expression profiles. The results from these determinations of apparent cytotoxicity were annotated (yes/no) alongside the corresponding qNPA data for reference.At the conclusion of each treatment period, hepatocyte cultures (96-well) were washed with 1 volume of HBSS, lysed by addition of 25 ul ArrayPlate lysis buffer (HTG, Tucson, AZ), and 70 ul/well of Denaturation Oil, denatured by incubation at 95C for 10 min, and frozen at approximately -70C until analysis by nuclease protection assay (qNPA) (Roberts et al., 2007). For qNPA analysis, cell lysates were thawed at 50C for approximately 30 min, qNPA probes were added, and samples were incubated at 95C for 10 min to begin the detection process by denaturing the target RNA, dissociating the duplexes and secondary structure hybridization. At the conclusion of the hybridization period, S1 nuclease reagent was added to each sample to digest all nonprotected nucleotides at 50C for 60-90 min. […]
In the case of `CCCN(CC)CC1COC2(CCC(C(C)(C)C)CC2)O1` (stereo not given), the result was inactive.

Take `COc1cc(Cl)c(OC)cc1Cl`: the compound was classed as inactive. As to `CC1(C)C(C(=O)OC(C#N)c2cccc(Oc3ccccc3)c2)C1(C)C` (stereo not given), the AC50 was 5.67 µM (active).

On to `CCCCOCN(C(=O)CCl)c1c(CC)cccc1CC`, for which the compound was called inactive.

Turning to `O=C(Nc1ccccc1-c1ccc(Cl)cc1)c1cccnc1Cl`, the outcome was inactive. For the compound `N#Cc1c[nH]cc1-c1cccc2c1OC(F)(F)O2`, the compound was classed as inactive. Consider `COC(=O)c1c(C(F)F)nc(C(F)(F)F)c(C2=NCCS2)c1CC(C)C`, for which the compound was classed as inactive. `CC(C)=CC1C(C(=O)OCc2coc(Cc3ccccc3)c2)C1(C)C` (stereo not given): the call was inactive. Still for that read-out and setting: the result for `COP(=O)(OC)O/C(C)=C/C(=O)N(C)C` reads “inactive”; that for `Clc1nc(Cl)nc(Nc2ccccc2Cl)n1`, “inactive”. In the case of `Clc1cccc(C(Cl)(Cl)Cl)n1`, the compound was called inactive.

With `CCSC(=O)N1CCCCCC1`, the compound was called inactive. For the compound `CC(C)Oc1cccc(NC(=O)c2ccccc2C(F)(F)F)c1`, the call was inactive. On to `CC(C)C1(C)N=C(c2ncccc2C(=O)O)NC1=O` (stereo not given), for which the compound was called inactive.

Turning to `Cc1cc(C)nc(Nc2ccccc2)n1`, the result was inactive.

As for `COC(=O)NS(=O)(=O)c1ccc(N)cc1`, the compound was called inactive. `OC(c1ccc(Cl)cc1)(c1ccc(Cl)cc1)C(Cl)(Cl)Cl`: the compound was classed as inactive. For `CCCC(=NOCC)C1=C(O)CC(CC(C)SCC)CC1=O` (stereo not given), the result was inactive. As to `CS(=O)(=O)c1cc(C(F)(F)F)ccc1C(=O)c1cnoc1C1CC1`, the outcome was inactive. Take `O=c1n(Cl)c(=O)n(Cl)c(=O)n1Cl`: the outcome was inactive.

For `C=CCOC(=O)C(C)(C)OC(=O)c1cc(-n2c(=O)cc(C(F)(F)F)n(C)c2=O)ccc1Cl`, the outcome was inactive. Turning to `CCN(CC)c1nc(C)cc(OP(=S)(OC)OC)n1`, the compound was called inactive. Take `O=P(O)(O)CCCl`: the compound was called inactive. As to `CCC(C)n1c(=O)[nH]c(C)c(Br)c1=O` (stereo not given), the result was inactive.

In the case of `CNC(=O)Oc1cccc2ccccc12`, the compound was called inactive. With `Nc1c(Cl)c(F)nc(OCC(=O)O)c1Cl`, the result was inactive.

As for `COP(=S)(OC)Oc1ccc([N+](=O)[O-])c(C)c1`, the half-maximal activity concentration (AC50) was 5.37 µM (active). With `CC1(C)CCC(=Cc2ccc(Cl)cc2)C1(O)Cn1cncn1` (stereo not given), the outcome was inactive.

Regarding `CSC(=O)c1c(C(F)F)nc(C(F)(F)F)c(C(=O)SC)c1CC(C)C`, the call was inactive. In the case of `CCOC(=O)C(C)OC(=O)c1cc(Oc2ccc(C(F)(F)F)cc2Cl)ccc1[N+](=O)[O-]` (stereo not given), the AC50 is 7 µM (active). For `CCCCC(O)(Cn1cncn1)c1ccc(Cl)cc1Cl` (stereo not given), the compound was called inactive. On to `CCOP(=S)(OCC)Oc1nc(Cl)n(C(C)C)n1`, for which the half-maximal activity concentration (AC50) was 1.9 µM (active). Regarding `CCNP(=S)(OC)O/C(C)=C/C(=O)OC(C)C` (stereo not given), the AC50 is 1.04 µM (active).

For the compound `CNC(=O)N(C)c1nnc(C(C)(C)C)s1`, the outcome was inactive.

In the case of `Cc1nc(N(C)C)nc(OC(=O)N(C)C)c1C`, the outcome was inactive.

As for `CCCCC(C#N)(Cn1cncn1)c1ccc(Cl)cc1` (stereo not given), the result was inactive. Take `COc1ccc(-c2ccccc2)cc1NNC(=O)OC(C)C`: the result was inactive. In the case of `C=C(C)CN(CC)c1c([N+](=O)[O-])cc(C(F)(F)F)cc1[N+](=O)[O-]`, the compound was classed as inactive.

Take `CC(C)N1C(=O)c2ccccc2NS1(=O)=O`: the compound was called inactive.

`COCc1cnc(C2=NC(C)(C(C)C)C(=O)N2)c(C(=O)O)c1` (stereo not given): the outcome was inactive.
